We go through 15 molecules from PubChem BioAssay (EPA / NIEHS).

The structures appear in SMILES notation. The source made the active and inactive calls. How the source made its calls: active means hit-call score of the fitted dose curve at least 0.9, where 1 is the maximum; inactive means score below 0.9.

As usually defined, the AC50 is the concentration giving half of the maximal activity seen.

What all share (conditions): mRNA level, 48 h; actives raise or lower the signal
Read-out in assay [1]: sulfotransferase 2A1 (SULT2A1), SULT2A1 (gene 6822)
Briefly: LTEA_HepaRG_SULT2A1: Life Technologies and Expression Analysis (LTEA) Assay for sulfotransferase 2A1 (SULT2A1) using HepaRG (AID 2283531). In short, it runs like this:
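HepaRG human liver cells, 48 h exposure in serum-free induction medium to 8 half-log concentrations topping at 100 µM (0.5% DMSO), duplicate wells. SULT2A1 mRNA measured by TaqMan qRT-PCR, normalized to ACTB/GAPDH/POLR2A; bidirectional fit against DMSO.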

Read-out in assay [2]: Transforming Growth Factor (TGFA), TGFA (gene 7039)
Briefly: LTEA_HepaRG_TGFA: Life Technologies and Expression Analysis (LTEA) Assay for Transforming Growth Factor (TGFA) using HepaRG (AID 2283532). In short, it runs like this: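 Gene expression of TGFA was quantified by qRT-PCR after human HepaRG cells were treated for 48 h with test chemicals (eight concentrations, highest 100 uM, 0.5% DMSO). Activity in either direction was fitted relative to DMSO.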

Read-out in assay [3]: Transforming Growth Factor (TGFB1), TGFB1 (gene 7040)
Kind of assay: LTEA_HepaRG_TGFB1: Life Technologies and Expression Analysis (LTEA) Assay for Transforming Growth Factor (TGFB1) Transporter using HepaRG (AID 2283533). In short, it runs like this:
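Differentiated HepaRG cells exposed 48 hr in serum-free induction medium to eight half-log concentrations up to 100 uM (0.5% DMSO), duplicate; TGFB1 mRNA by TaqMan qRT-PCR normalised to ACTB, GAPDH, POLR2A; bidirectional fit against DMSO.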

Read-out in the next assay: TIMP1, TIMP1 (gene 7076)
Briefly: LTEA_HepaRG_TIMP1: Life Technologies and Expression Analysis (LTEA) Assay for TIMP1 using HepaRG (AID 2283534).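 Further: TaqMan qRT-PCR signal normalized to ACTB GAPDH and POLR2A housekeeping genes.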 In short, it runs like this: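 Differentiated HepaRG cells exposed 48 h in serum-free induction medium, duplicates, eight half-log concentrations from 100 uM in 0.5% DMSO. TIMP1 mRNA by qRT-PCR normalized to ACTB, GAPDH, POLR2A; bidirectional fitting against DMSO.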

Read-out in assay [4]: Tumor necrosis factor receptor 1 (TNFRSF1A), TNFRSF1A (gene 7132)
Briefly: LTEA_HepaRG_TNFRSF1A: Life Technologies and Expression Analysis (LTEA) Assay for Tumor necrosis factor receptor 1 (TNFRSF1A) using HepaRG (AID 2283535). In short, it runs like this: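 Differentiated HepaRG cells in serum-free induction medium, exposed 48 h in duplicate to 8 half-log concentrations up to 100 uM in 0.5% DMSO. TNFRSF1A mRNA by Fluidigm TaqMan qRT-PCR, normalized to ACTB, GAPDH, POLR2A; bidirectional fit.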

Read-out in assay [5]: Thyroid Hormone Responsive (THRSP), THRSP (gene 7069)
Kind of assay: LTEA_HepaRG_THRSP: Life Technologies and Expression Analysis (LTEA) Assay for Thyroid Hormone Responsive (THRSP) using HepaRG (AID 2283536). In short, it runs like this: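 Cell model: human HepaRG, approx. 100,000 cells/well, 0.5% DMSO vehicle. Exposure lasts 48 h; phenobarbital 1 mM serves as induction positive control. Gene expression is measured by qRT-PCR against three endogenous control genes.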

Read-out in assay [6]: Cellular tumor antigen p53 (Homo sapiens) (UniProt P04637)
Kind of assay: LTEA_HepaRG_TP53: Life Technologies and Expression Analysis (LTEA) Assay for Tumor Protein P53 (TP53) using HepaRG (AID 2283537). In short, it runs like this:
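Differentiated HepaRG cells in serum-free induction medium exposed 48 h in duplicate to 8 half-log concentrations, top 100 uM, 0.5% DMSO. TP53 mRNA by TaqMan qRT-PCR (Fluidigm), normalized to ACTB, GAPDH, POLR2A; fitted bidirectionally versus DMSO.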

Read-out in assay [7]: UDP glucuronosyltransferase (UGT1A1), UGT1A1 (gene 54658)
Briefly: LTEA_HepaRG_UGT1A1: Life Technologies and Expression Analysis (LTEA) Assay for UDP glucuronosyltransferase (UGT1A1) using HepaRG (AID 2283538). In short, it runs like this:
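mRNA induction or loss of UGT1A1, by TaqMan qRT-PCR, in duplicate HepaRG wells after 48 h exposure to half-log dilutions topping at 100 uM; DMSO (0.5%) served as baseline.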

Read-out in assay [8]: UDP glucuronosyltransferase (UGT1A6), UGT1A6 (gene 54578)
Kind of assay: LTEA_HepaRG_UGT1A6: Life Technologies and Expression Analysis (LTEA) Assay for UDP glucuronosyltransferase (UGT1A6) using HepaRG (AID 2283539). In short, it runs like this:
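Differentiated HepaRG cells, ~100,000/well, were exposed for 48 h in serum-free induction medium with 0.5% DMSO to 8-point half-log series topping at 100 uM, in duplicate. mRNA measured by Fluidigm TaqMan qRT-PCR, normalized to ACTB, GAPDH and POLR2A.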

Chain of Cellular tumor antigen p53 (Homo sapiens) (P04637 whole entry, looked up): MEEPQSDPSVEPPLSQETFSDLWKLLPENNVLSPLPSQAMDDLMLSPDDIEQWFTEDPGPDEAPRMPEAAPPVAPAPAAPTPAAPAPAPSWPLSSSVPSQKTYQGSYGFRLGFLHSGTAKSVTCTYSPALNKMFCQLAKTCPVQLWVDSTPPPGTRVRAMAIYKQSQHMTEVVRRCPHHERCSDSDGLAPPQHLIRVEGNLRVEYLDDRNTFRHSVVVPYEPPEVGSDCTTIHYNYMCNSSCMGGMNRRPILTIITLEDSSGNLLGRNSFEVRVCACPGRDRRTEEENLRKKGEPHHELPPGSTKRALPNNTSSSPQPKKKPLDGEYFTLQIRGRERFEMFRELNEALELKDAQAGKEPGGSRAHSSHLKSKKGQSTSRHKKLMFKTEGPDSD

With `CS(=O)(=O)c1cc(C(F)(F)F)ccc1C(=O)c1cnoc1C1CC1`, the outcome in assay [1] is “inactive”; in assay [2], “inactive”; in assay [3] it was “inactive”; in the assay with TIMP1, TIMP1 (gene 7076), “inactive”; in [4], “inactive”; in [5], “inactive”. Moreover, the outcome in assay [6], in assay [7] and in assay [8] was inactive.

As to `CCOc1nc(C(Cl)(Cl)Cl)ns1`, the outcome is “inactive” in [1]; “inactive” in the assay with TIMP1, TIMP1 (gene 7076); “inactive” in assay [4]; “inactive” in assay [7]; “inactive” in assay [8]. Moreover, the half-maximal activity concentration (AC50) is 1.14 µM (active) in [2], 0.687 µM (active) in assay [3], 1.06 µM (active) in assay [5] and 1.01 µM (active) in assay [6].

`COC(=O)c1c(C(F)F)nc(C(F)(F)F)c(C2=NCCS2)c1CC(C)C`: the outcome in assay [1] is “inactive”; in [2], “inactive”; in assay [3], “inactive”; with TIMP1, TIMP1 (gene 7076) it was “inactive”; in assay [4], “inactive”; in assay [5], “inactive”. Besides, the molecule was classed as inactive in assay [6] and in [8]. Moreover, the AC50 in assay [7] is 5.73 µM (active).

On to `CCCCOCN(C(=O)CCl)c1c(CC)cccc1CC`, for which the outcome in [1] is “inactive”; in assay [2], “inactive”; in assay [3] it was “inactive”; in the assay with TIMP1, TIMP1 (gene 7076) it was “inactive”; in [4], “inactive”; in assay [5], “inactive”. Besides, the outcome in assay [6] and in assay [8] was inactive. Further, the AC50 in [7] is 50 µM (active).

Take `COCC(=O)N(c1c(C)cccc1C)C(C)C(=O)OC` (stereo not drawn): the outcome was “inactive” in assay [1]; “inactive” in [2]; “inactive” in assay [3]; “inactive” with TIMP1, TIMP1 (gene 7076); “inactive” in assay [4]; “inactive” in assay [5]. Further, the call in assay [6], in assay [7] and in [8] was inactive.

Consider `CCCCC(O)(Cn1cncn1)c1ccc(Cl)cc1Cl` (stereo not drawn), for which the AC50 was 76.3 µM (active) in assay [1]; 71.8 µM (active) in assay [2]; 61.2 µM (active) in [3]; 9.77 µM (active) in [5]; 72.4 µM (active) in assay [6]; 81.4 µM (active) in [7]. In addition, the half-maximal activity concentration (AC50) in assay [8] was 73.4 µM (active). In addition, the outcome in the assay with TIMP1, TIMP1 (gene 7076) is “inactive”; in assay [4] it was “inactive”.

As for `COC(=O)N(C(=O)N1CO[C@@]2(C(=O)OC)Cc3cc(Cl)ccc3C2=N1)c1ccc(OC(F)(F)F)cc1`, the AC50 in [1] was 65 µM (active); in [5], 40 µM (active); in assay [7] it was 10 µM (active). Besides, the outcome in assay [2] is “inactive”; in [3] it was “inactive”; with TIMP1, TIMP1 (gene 7076), “inactive”; in assay [4], “inactive”; in [6], “inactive”; in assay [8] it was “inactive”.

`COC(=O)NS(=O)(=O)c1ccc(N)cc1`: the outcome in assay [1] is “inactive”; in [2], “inactive”; in assay [3], “inactive”; with TIMP1, TIMP1 (gene 7076) it was “inactive”; in assay [4], “inactive”; in assay [5], “inactive”. Also, the molecule was called inactive in assay [6], in assay [7] and in [8].

As for `O=c1n(Cl)c(=O)n(Cl)c(=O)n1Cl`, the outcome in [1] is “inactive”; in [2], “inactive”; in [3], “inactive”; in the assay with TIMP1, TIMP1 (gene 7076), “inactive”; in [4], “inactive”; in assay [5], “inactive”. Also, the result in assay [6], in [7] and in assay [8] was inactive.

As for `CCC(C)n1c(=O)[nH]c(C)c(Br)c1=O` (stereo not drawn), the results for the AC50 in [1], in assay [5] and in assay [7] were 24.9 µM (active), 18.5 µM (active) and 5.95 µM (active), respectively. In addition, the outcome in assay [2] was “inactive”; in [3] it was “inactive”; with TIMP1, TIMP1 (gene 7076) it was “inactive”; in assay [4], “inactive”; in assay [6] it was “inactive”; in assay [8], “inactive”.

In the case of `CCOP(=O)(OCC)Oc1nc(Cl)c(Cl)cc1Cl`, the figures for the AC50 in [1] and in [5] were 75.9 µM (active) and 84.2 µM (active), respectively. Besides, the outcome was “inactive” in [2]; “inactive” in [3]; “inactive” with TIMP1, TIMP1 (gene 7076); “inactive” in [4]; “inactive” in [6]; “inactive” in assay [7]. Also, the molecule was classed as inactive in [8].

As for `O=C(O)c1c(Cl)ccc2cc(Cl)cnc12`, the outcome was “inactive” in assay [1]; “inactive” in [2]; “inactive” in assay [3]; “inactive” with TIMP1, TIMP1 (gene 7076); “inactive” in assay [4]; “inactive” in [5]. In addition, the call in assay [7] and in [8] was inactive.

`CC1(C)C(C=C(Cl)Cl)C1C(=O)OC(C#N)c1cccc(Oc2ccccc2)c1` (stereo not drawn): the outcome in [1] was “inactive”; in assay [2], “inactive”; in assay [3] it was “inactive”; with TIMP1, TIMP1 (gene 7076), “inactive”; in assay [4], “inactive”; in assay [5], “inactive”. For the same molecule, the outcome in assay [6] and in assay [8] was inactive. Also, in assay [7], the AC50 was 17.3 µM (active).

As to `C=C(C)CN(CC)c1c([N+](=O)[O-])cc(C(F)(F)F)cc1[N+](=O)[O-]`, the outcome in assay [1] is “inactive”; in assay [2], “inactive”; in assay [3], “inactive”; with TIMP1, TIMP1 (gene 7076) it was “inactive”; in assay [4] it was “inactive”; in assay [5], “inactive”. Besides, the result in assay [6] and in assay [8] was inactive. The half-maximal activity concentration (AC50) in assay [7] was 50 µM (active).

As to `CC(C)=CC1C(C(=O)OCc2coc(Cc3ccccc3)c2)C1(C)C` (stereo not drawn), the outcome in [1] was “inactive”; in [2], “inactive”; in assay [3] it was “inactive”; in the assay with TIMP1, TIMP1 (gene 7076) it was “inactive”; in assay [4], “inactive”; in assay [5] it was “inactive”. The outcome in [8] was inactive. Moreover, the AC50 in assay [7] is 39.4 µM (active).
